Laboratory results taken from PubChem BioAssay (NCI).
Compounds without any hit were thinned out: in the full panel of roughly 83,000, 20% have a hit.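 Growth was measured after 48 h exposure to one concentration of compound in 96-well plates. Values under 10 count as active.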 A number with no mark means an inactive call. Activity calls are given as the source filed them.

Assays:
Experiment in all cases: NCI-60 one-dose screen, 48 h (100 = growth as untreated, 0 = no growth, -100 = all killed)
SR leukemia = conditions: 10 µM unless noted
RPMI-8226 leukemia = conditions: 10 µM unless noted
OVCAR-5 ovarian = conditions: 10 µM unless noted
OVCAR-4 ovarian = conditions: 10 µM unless noted
SK-OV-3 ovarian = conditions: 10 µM unless noted
OVCAR-3 ovarian = conditions: 10 µM unless noted
HS 578T breast = conditions: 10 µM
NCI/ADR-RES ovarian = conditions: 10 µM unless noted
T-47D breast = conditions: 10 µM unless noted
BT-549 breast = conditions: 10 µM unless noted
MDA-MB-435 melanoma = conditions: 10 µM unless noted
SW-620 colon = conditions: 10 µM unless noted
MCF7 breast = conditions: 10 µM unless noted
HCT-116 colon = conditions: 10 µM unless noted
KM12 colon = conditions: 10 µM unless noted
HCC-2998 colon = conditions: 10 µM
OVCAR-8 ovarian = conditions: 10 µM unless noted
IGROV1 ovarian = conditions: 10 µM unless noted

Structure (SMILES) | growth (SR leukemia) | growth (RPMI-8226 leukemia) [%] | growth (OVCAR-5 ovarian) | growth (OVCAR-4 ovarian) | growth (SK-OV-3 ovarian) | growth (OVCAR-3 ovarian) | growth (HS 578T breast) | growth (NCI/ADR-RES ovarian) | growth (T-47D breast) | growth (BT-549 breast) | growth (MDA-MB-435 melanoma) | growth (SW-620 colon) | growth (MCF7 breast) | growth (HCT-116 colon) | growth (KM12 colon) | growth (HCC-2998 colon) | growth (OVCAR-8 ovarian) | growth (IGROV1 ovarian)
O=C(COc1cccc(/C=C2\Cc3ccc(Cl)cc3C2=O)c1)Nc1nccs1 | 48% | 54.6 | 102% | 81.6% | 96% | 89.6% | 105% | 76.6% | 55.5% | 87.3% | 86.6% | 110% | 35.1% | 64.5% | 77.2% |  |  | 
C[C@@H](NC(=O)c1ncnc(N)c1Cl)c1ncc(C(=O)Nc2cc(C(F)(F)F)c(Cl)cn2)s1 | 57.5% | 71.9 | 31.3% | 98.5% | 93.6% | 95% |  | 79.8% | 92.2% |  | 39.3% | 56.9% | 96.2% | 25.3% | 75.1% | 69.4% |  | 
O=C(Nc1ccc(C2=NCCCN2)cc1)c1ccc(C(=O)Nc2ccc(C3=NCCCN3)cc2)nc1 | 85.2% |  | 95.1% | 102% | 106% | 101% | -26.5% (active) | 102% |  | 106% | 117% | 104% | 98% | 93.2% | 112% |  | 112% | 107%
CCCC(=O)OCC1OC(n2cnc3c(=S)nc[nH]c32)C(OC(=O)CCC)C1OC(=O)CCC (stereo unspecified) | 24% |  | 46.2% | 31.3% | 21% | 22.7% | 47.7% | 48.3% | 36.5% | 45.5% | 38% | 38.1% | 24.2% | 35.9% | 43.3% | 2.11% (active) | -8.32% (active) | 14.7%
CCOC(=O)Sc1ncnc2nc[nH]c12 | 9.18% (active) |  | 47.2% | 35.1% | 23.9% | 26.4% | 76.2% | 37% | 34.7% | 50.7% | 33.3% | 68.5% | 18.7% | 31.2% | 59.3% | 26.4% | 18.5% | 45.1%
O=CC(OC(=O)c1ccccc1)C(OC(=O)c1ccccc1)C(COC(c1ccccc1)(c1ccccc1)c1ccccc1)OC(=O)c1ccccc1 (stereo unspecified) | -12.9% (active) |  | 61% | 89.9% | 98.8% | 21.4% | 51.8% | 92.8% | 25.6% | 65.6% | 45.7% | -37.6% (active) | 36.6% | 7.51% (active) |  | 96.6% | -17.6% (active) | -38.5% (active)
Nc1cc2c(cc1Br)-c1c(C(=O)O)cccc1C2O (stereo unspecified) | 109% |  | 102% | 103% | 110% | 147% | 143% |  | 105% | 114% | 105% | 110% | 95.4% | 96.4% | 99.3% | 112% | 107% | 98.6%
C/C(=N\NC(=O)Cn1c(-c2ccc(S(C)(=O)=O)cc2)nc2ccccc21)c1ccc(Cl)cc1 | 87.9% | 87.1 | 106% | 100% | 94.9% | 96.6% |  | 103% | 81.3% |  | 97.4% | 101% | 82.9% | 83.1% | 95.6% | 106% |  | 92.6%
CCc1ccc(C2=C(O)C(=O)C(c3ccc(CC)cc3)=C(O)C2=O)cc1 | -18.5% (active) |  | -0.569% (active) | -0.208% (active) | -9.04% (active) | -47.2% (active) | -21.6% (active) | -18.5% (active) | 7.67% (active) | -23% (active) | 3.73% (active) | 2.8% (active) | 2.11% (active) | 1.12% (active) | -1.36% (active) |  | -59% (active) | -36.3% (active)
O=C(COc1ccc(/C=C2\Cc3ccc(Cl)cc3C2=O)cc1)Nc1nccs1 | 148% | 91.7 | 100% | 90% | 108% | 103% | 101% | 86.7% | 85.2% | 106% | 113% | 106% | 89% | 91.3% | 115% |  |  | 
